Laboratory results taken from PubChem BioAssay (EPA / NIEHS).
Where “and” joins values, the source holds several entries; their conditions need not be identical. Equal values may be shown once. Results filed as inconclusive are left out. More than one record can exist for a structure, and the calls need not agree. Calls of active or inactive are those of the source. Rule for the calls, unless noted: active = hit-call score of the fitted dose curve at least 0.9, where 1 is the maximum; inactive = score below 0.9.

Tests used:
[1] = target: Estrogen receptor (Homo sapiens) (UniProt P03372); test: CCTE_Deisenroth_AIME_96WELL_LUC_Active: CCTE's 96-well Estrogen Receptor Transactivation Assay with AIME metabolic competence (ERTA luciferase; metabolism positive), Deisenroth Lab (AID 2284023; active = hit-call score of the fitted dose curve at least 0.9, where 1 is the maximum)
Method in brief: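 Metabolism-positive mode: induced rat hepatic S9 in alginate microspheres conditions test solutions (0.002 - 200 uM, 10 points) for 2 hours. VM7Luc4E2 ER luciferase reporter cells then exposed 24 h; positive-direction fit against 17beta-estradiol, n=4 typical.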

[2] = target: Estrogen receptor (Homo sapiens) (UniProt P03372); test: CCTE_Deisenroth_AIME_96WELL_LUC_Inactive: CCTE's 96-well Estrogen Receptor Transactivation Assay without AIME metabolic competence (ERTA luciferase; metabolism negative), Deisenroth Lab (AID 2284025; active = hit-call score of the fitted dose curve at least 0.9, where 1 is the maximum)
Method in brief: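 Metabolism-negative arm: chemicals (0.002–200 uM, 10 points) incubated 2 h with alginate-water microspheres, then medium moved onto VM7Luc4E2 cells for 24 h luciferase read-out. Positive direction vs 17beta-estradiol; n≥4 experiments.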

[3] = CCTE_Deisenroth_AIME_96WELL_CTox_Active: Cytotoxicity Assessment (CTOX) in CCTE's 96-well Estrogen Receptor Transactivation Assay with AIME metabolic competence (metabolism positive), Deisenroth Lab (AID 2284028; active = hit-call score of the fitted dose curve at least 0.9, where 1 is the maximum)
Method in brief: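 Cytotoxicity in VM7Luc4E2 breast cells after 24 h exposure to medium from a 2 h metabolic pre-incubation with induced rat hepatic S9 in alginate microspheres; fluorescent live-cell protease readout, 10-point series 0.002–200 uM, n=4.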

[4] = CCTE_Deisenroth_AIME_96WELL_CTox_Inactive: Cytotoxicity Assessment (CTOX) in CCTE's 96-well Estrogen Receptor Transactivation Assay without AIME metabolic competence (metabolism negative), Deisenroth Lab (AID 2284029; active = hit-call score of the fitted dose curve at least 0.9, where 1 is the maximum)
Method in brief: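 Metabolism-negative mode: alginate-water lids without rat S9, 2 h pre-incubation of 10-point series (0.002 - 200 uM). Conditioned medium on VM7Luc4E2 cells 24 h; loss of fluorescent live-cell protease signal marks cytotoxicity.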

[5] = CCTE_Shafer_MEA_dev_per_burst_spike_percent: CCTE's Neural Network Formation Assay for Percent of Spikes in a Burst, Shafer Lab (AID 2284032);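 for AC50: fitted as a decrease in burst spike percentage below DMSO baseline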
Method in brief: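 Value is trapezoidal AUC over recordings on days 5, 7, 9 and 12 of the well-mean fraction of spikes falling in single-electrode bursts; rat cortical cultures exposed continuously from plating, treatment renewed DIV 5 and 9, fitted downward against DMSO.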

[6] = CCTE_Shafer_MEA_dev_active_electrodes_number: CCTE's Neural Network Formation Assay for Number of Active Electrodes, Shafer Lab (AID 2284040; active = hit-call score of the fitted dose curve at least 0.9, where 1 is the maximum;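 for AC50: potency for loss of active electrodes versus DMSO so lower counts are hits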)
Method in brief: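 Counts electrodes per well firing at least 5 spikes/min, recorded on days 5, 7, 9 and 12 in rat cortical cultures dosed continuously from plating (treatment refreshed DIV 5, 9). Value is the area under the curve over recordings, fitted downward relative to DMSO.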

[7] = CCTE_Shafer_MEA_dev_burst_rate: CCTE's Neural Network Formation Assay for Burst Rate, Shafer Lab (AID 2284042);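 for AC50: potency for loss of burst rate below DMSO control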
Method in brief: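 Rat primary cortical cultures on PEI/laminin MEA; compound from plating, re-dosed at DIV 5, 9 media change. Single-electrode bursts/recording length, well mean of active electrodes; AUC over DIV 5–12 recordings; loss-of-signal vs DMSO.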

[8] = CCTE_Deisenroth_AIME_384WELL_CTox_Active: Cytotoxicity Assessment (CTOX) in CCTE's 384-well Estrogen Receptor Transactivation Assay with AIME metabolic competence (metabolism positive), Deisenroth Lab (AID 2284037; active = hit-call score of the fitted dose curve at least 0.9, where 1 is the maximum;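 note: chemicals first conditioned 2 h by alginate-bound induced rat liver S9 before cells; activity means signal loss indicating cell death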)
Method in brief: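 Cytotoxicity in VM7Luc4E2 breast cells, 24 hour, measured as protease-substrate fluorescence loss, after 2-hour metabolic conditioning with induced rat hepatic S9 in alginate microspheres. Concentrations 0.002 - 200 uM, 10 points, bidirectional fitting.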

[9] = CCTE_Deisenroth_AIME_384WELL_CTox_Inactive: Cytotoxicity Assessment (CTOX) in CCTE's 384-well Estrogen Receptor Transactivation Assay without AIME metabolic competence (metabolism negative), Deisenroth Lab (AID 2284039; active = hit-call score of the fitted dose curve at least 0.9, where 1 is the maximum;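 note: cell viability via live-cell protease substrate cleaved to fluorescent probe; cells exposed 24 h to medium preincubated 2 h with alginate-water beads without S9; loss of fluorescence signal means loss of viability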)
Method in brief: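 VM7Luc4E2 human breast cells received conditioned medium from a 2 h incubation of chemical with alginate-water microspheres (no S9), then were exposed 24 h. Viability was read as protease-substrate cleavage to a fluorescent probe; loss of signal was fitted bidirectionally over 0.002–200 uM.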

[10] = target: Estrogen receptor (Homo sapiens) (UniProt P03372); test: CCTE_Deisenroth_AIME_384WELL_LUC_Shift: CCTE's 384-well Estrogen Receptor Transactivation Assay with AIME metabolic competence data shift (ERTA luciferase; difference in metabolism positive and negative), Deisenroth Lab (AID 2284041);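 note: shift is response with S9 minus without S9 so positive means metabolism raised ER signal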
Method in brief: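 Test chemicals (0.002–200 uM, 10-point) were pre-incubated 2 h with alginate microspheres containing phenobarbital/beta-naphthoflavone-induced male Sprague Dawley rat liver S9 or water, then medium was transferred to VM7Luc4E2 cells for 24 h luciferase readout; shift = S9-positive minus S9-negative normalized response.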

[11] = CCTE_Shafer_MEA_acute_burst_percentage_mean: CCTE's Neural Acute Assay for Percentage of Spikes in a Burst, Shafer Lab (AID 2284017);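 for AC50: curve fitted for loss of signal so potency reflects decreased burst percentage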
Method in brief: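 Primary rat cortical neurons on 16-electrode MEA wells; 40 min baseline recorded at DIV 13 or 15, then 40 min after compound (0.03-40 uM) at 37 C. Well-mean fraction of spikes in single-electrode bursts; percent change from baseline, DMSO as negative control.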

[12] = CCTE_Shafer_MEA_acute_burst_percentage_std: CCTE's Neural Acute Assay for Standard Deviation of Burst Percentage, Shafer Lab (AID 2284018);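 note: fitted in the negative direction so actives lower burst percentage SD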
Method in brief: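 Value is percent change from baseline in the across-electrode SD of spikes-in-bursts percentage, wells with >/= 10 active electrodes. Acute 40-min exposure to 0.03-40 uM on DIV 13 or 15 rat cortical cultures, recorded at 37 C after 40-min baseline.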

[13] = CCTE_Shafer_MEA_acute_per_network_burst_spike_number_std: CCTE's Neural Acute Assay for Standard Deviation of Number of Spikes in a Network Burst, Shafer Lab (AID 2284020);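 note: fitted for decrease in spike-number SD versus DMSO so actives lower it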
Method in brief: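 Endpoint: percent change from 40 min baseline in standard deviation of spikes per network burst, after 40 min compound exposure (0.03-40 uM, 37 C). Cortical rat neurons on MEA at DIV 13 or 15; spikes detected at 8x rms noise, 300-5000 Hz band-pass.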

[14] = CCTE_Shafer_MEA_acute_per_network_burst_electrodes_number_mean: CCTE's Neural Acute Assay for Mean Number of Electrodes in a Network Burst, Shafer Lab (AID 2284021);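 note: curves fitted for decreases only so hits reduce electrodes per burst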
Method in brief: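 Cultures of rat cortex neurons were exposed on DIV 13 or 15 to compounds at 0.03-40 uM in at least three wells each. Activity over 40 min before and 40 min after exposure at 37 C gave the percent change in electrodes per network burst.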

[15] = CCTE_Shafer_MEA_acute_network_burst_percentage: CCTE's Neural Acute Assay for Percentage of Network Bursts, Shafer Lab (AID 2284022);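 note: curves fitted for loss so actives lower network burst percentage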
Method in brief: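 Cortical neurons from rat were grown over microelectrode arrays and used on day 13 or 15 in vitro. Wells with at least 10 active electrodes received test chemical at 0.03-40 uM. Activity during 40 min of exposure was compared with the preceding 40-min baseline.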

[16] = CCTE_Shafer_MEA_acute_cross_correlation_area: CCTE's Neural Acute Assay for Area of Cross Correlation, Shafer Lab (AID 2284024);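 note: rat primary cortical neuron networks on 48-well MEA at DIV 13 or 15 with 40 min exposure; area under pooled inter-electrode spike cross-correlation near zero lag as percent change from own baseline; curves fitted for loss of cross-correlation area so actives lower synchrony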
Method in brief: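 Acute exposure of mature rat cortical networks (day 13 or 15 post-plating) to 0.03-40 uM compound. Spontaneous spiking on MEA, 40 min pre- and post-dose at 37 C.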

[17] = CCTE_Shafer_MEA_acute_cross_correlation_HWHM: CCTE's Neural Acute Assay for Cross Correlation at Half Width at Half Maximum, Shafer Lab (AID 2284026);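 note: percent change per well from pre-dose baseline in spike cross-correlogram half width; hits are a decrease in cross-correlogram half width relative to DMSO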
Method in brief: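 Primary cortex (rat), MEA, DIV 13/15; compound 0.03-40 uM; 40 min pre + 40 min post at 37 C; spike threshold 8x rms; wells need ≥10 active electrodes; endpoint = % change in cross-correlogram HWHM vs baseline, DMSO negative control.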

[18] = CCTE_Shafer_MEA_acute_synchrony_index: CCTE's Neural Acute Assay for Synchrony, Shafer Lab (AID 2284027);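 note: network synchrony index of spontaneous spiking in primary rat cortical neurons on MEAs; fitted for loss of signal so actives lower synchrony relative to DMSO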
Method in brief: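 Plates equilibrated 20 min at 37 C, baseline recorded 40 min, compound (0.03-40 uM) added, then 40 min more recorded. Cells: primary rat cortical neurons, DIV 13 or 15. Per-well synchrony index change analysed in negative direction against DMSO.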

[19] = target: Estrogen receptor (Homo sapiens) (UniProt P03372); test: CCTE_Deisenroth_AIME_384WELL_LUC_Active: CCTE's 384-well Estrogen Receptor Transactivation Assay with AIME metabolic competence (ERTA luciferase; metabolism positive), Deisenroth Lab (AID 2284030; active = hit-call score of the fitted dose curve at least 0.9, where 1 is the maximum)
Method in brief: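 In this metabolism-positive format, a 2-hour exposure to alginate-immobilized rat S9 precedes a 24 hour luciferase transactivation readout in VM7Luc4E2 cells. Dosing spans 10 concentrations from 0.002 to 200 uM.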

[20] = target: Estrogen receptor (Homo sapiens) (UniProt P03372); test: CCTE_Deisenroth_AIME_384WELL_LUC_Inactive: CCTE's 384-well Estrogen Receptor Transactivation Assay without AIME metabolic competence (ERTA luciferase; metabolism negative), Deisenroth Lab (AID 2284038; active = hit-call score of the fitted dose curve at least 0.9, where 1 is the maximum;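 note: hits raise estrogen receptor luciferase signal so potencies reflect agonists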)
Method in brief: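 VM7Luc4E2 ER transactivation, luciferase bioluminescence after 24 h, using medium pre-incubated 2 h with S9-free alginate microspheres. Concentrations 0.002–200 uM; gain of signal fitted relative to 17beta-estradiol.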

Measured: AC50

Estrogen receptor (Homo sapiens), sequence (P03372 whole entry, looked up): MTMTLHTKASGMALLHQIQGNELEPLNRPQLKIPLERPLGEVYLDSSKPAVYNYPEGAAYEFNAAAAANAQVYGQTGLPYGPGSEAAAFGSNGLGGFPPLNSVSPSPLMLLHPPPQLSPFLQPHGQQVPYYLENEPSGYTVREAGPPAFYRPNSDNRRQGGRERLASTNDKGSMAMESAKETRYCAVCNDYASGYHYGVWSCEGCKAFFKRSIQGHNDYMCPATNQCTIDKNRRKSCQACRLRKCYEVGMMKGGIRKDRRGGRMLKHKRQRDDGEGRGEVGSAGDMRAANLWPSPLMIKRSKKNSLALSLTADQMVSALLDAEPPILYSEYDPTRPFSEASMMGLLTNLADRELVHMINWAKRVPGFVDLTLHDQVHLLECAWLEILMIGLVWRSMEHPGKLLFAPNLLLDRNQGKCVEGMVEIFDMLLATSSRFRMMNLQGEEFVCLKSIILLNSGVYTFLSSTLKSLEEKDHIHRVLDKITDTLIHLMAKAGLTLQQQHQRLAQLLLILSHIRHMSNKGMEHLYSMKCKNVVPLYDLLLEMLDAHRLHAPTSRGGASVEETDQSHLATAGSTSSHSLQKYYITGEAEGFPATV

CCCCC(CC)COC(=O)c1ccccc1C(=O)OCC(CC)CCCC (stereo not drawn)
active: [5] 15 µM and 9.27 µM | [6] 15 µM and 7.34 µM | [7] 2.98 µM and 6.34 µM
inactive: [1] | [2] | [3] | [4] | [5] | [6] | [7]

CCc1nn(C)c(C(=O)NCc2ccc(C(C)(C)C)cc2)c1Cl
active: [8] 1.82 µM
inactive: [9] | [10]

CCCCNC(=O)n1c(NC(=O)OC)nc2ccccc21
inactive: [7]
active: [5] 15 µM | [6] 15 µM

CN(C)C(=S)SSC(=S)N(C)C
active: [5] 0.0103 µM | [6] 0.011 µM | [7] 12.7 nM

CNC(=O)ON=CC(C)(C)SC
inactive: [11] | [12] | [13] | [14] | [15] | [16] | [17] | [18] | [5] | [6] | [7]

COP(=S)(OC)Oc1nc(Cl)c(Cl)cc1Cl
inactive: [12] | [14] | [15] | [16] | [17] | [18] | [5] | [6] | [7]
active: [11] 0.102 µM | [13] 0.358 µM

C#CCOS(=O)OC1CCCCC1Oc1ccc(C(C)(C)C)cc1 (stereo not drawn)
active: [11] 32 µM | [12] 34.6 µM | [17] 20 µM | [18] 32.5 µM | [8] 18.6 µM
inactive: [13] | [14] | [15] | [16] | [9] | [10]

C=CC1(C)OC(=O)N(c2cc(Cl)cc(Cl)c2)C1=O (stereo not drawn)
active: [20] 63.4 µM | [6] 50 µM | [10] 42.4 µM
inactive: [19] | [5] | [9] | [7]

CCCCOC(=O)c1ccccc1C(=O)OCCCC
inactive: [1] | [3] | [7]
active: [2] 34.1 µM | [5] 75.3 µM | [6] 75.1 µM

Oc1ccccc1-c1ccccc1
inactive: [4] | [8] | [20] | [9] | [10]
active: [1] 68.8 µM | [2] 58.3 µM | [19] 57.9 µM
